# In the library only some 1.7% were active in any assay of this set; here they are far more common.
# TRPML1 inh: inhibitors of human TRPML1 channel; TRPML1-inducible cells, Ca2+ dye fluorescence, FDSS; active compounds read low; inhibition of EC80 agonist-evoked calcium signal; activity change, negative = inhibition, % (concentration not given with the values); 0.02% of 390,000 active; AID 624415; in the data active = activity change below about -50%; inconclusive = between about -30% and that limit;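 note: stimulus is agonist 54-4 at its EC80 concentration; % is set by controls: 0 for no effect and ±100 for the full control effect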
#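 Tet-induced TRPML1-DL cells loaded with Ca8 no-wash calcium dye were read kinetically on FDSS. Compound addition was followed by EC80 agonist 54-4 (4 uM final); inhibition was read over 110 s.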
# TRPML1 agonist: activates the human TRPML1 channel. activation, % (test concentration not listed). 0.12% of 410,000 active. TRPML1-expressing cells, Ca2+ dye fluorescence, FDSS. AID 624414; in the data active = activation above about 50%; inconclusive = mostly about 30% to 49%; note: 0% is about no effect
#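 Tet-induced TRPML1-DL cells, 1,500 per well, cultured overnight, were loaded with a no-wash Ca2+ dye for 45–90 min. Calcium fluorescence was recorded on the FDSS for 110 s after compound addition, before the EC80 agonist (4 uM 54-4) was added.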
# TRHR agonist: TRH receptor (human) agonism; 0.18% of 360,000 active; TRHR cells, calcium flux fluo-8, FDSS agonist mode; activation, % at 2 µM; in the data active = activation above about 30%; note: 0% is about no effect
# Target sequence (P34981 whole entry, looked up): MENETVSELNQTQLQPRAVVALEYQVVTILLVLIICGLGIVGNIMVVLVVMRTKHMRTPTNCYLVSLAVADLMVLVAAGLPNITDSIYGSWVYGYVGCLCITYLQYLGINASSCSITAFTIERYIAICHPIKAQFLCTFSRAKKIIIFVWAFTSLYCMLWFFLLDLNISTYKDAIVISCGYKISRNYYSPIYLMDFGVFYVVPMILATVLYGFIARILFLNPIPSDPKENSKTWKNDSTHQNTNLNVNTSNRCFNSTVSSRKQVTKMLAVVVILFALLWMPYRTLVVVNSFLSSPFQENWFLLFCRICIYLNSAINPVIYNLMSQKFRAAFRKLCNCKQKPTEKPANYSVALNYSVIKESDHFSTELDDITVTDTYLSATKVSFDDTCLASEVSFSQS
#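 Steps: seed TRHR cells overnight; add fluo-8 no-wash Ca dye, RT 30 min–1.5 h; record 10 s baseline; pin-transfer compounds; monitor fluorescence 1 cycle/s for the agonist window. Calcium increases flag candidate agonists.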
# KCNH2 3.1 block: blocks the human KCNH2 3.1 channel isoform | activity change, % (tested at about 1.8 µM) | U2OS KCNH2 3.1, thallium flux FluxOr; active compounds read low | 0.95% of 340,000 active;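 active = maximum activity change below -70%; inconclusive = maximum activity change from -70% to -50%; inactive = maximum activity change above -50%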;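 note: thallium influx rate constant from kinetic fluorescence after stimulation buffer; % is set by controls: 0 for no effect and ±100 for the full control effect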
#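 Virally transduced U2OS (3.1 isoform, 4 h infection in dark at RT) → overnight 37 C → FluxOr + Red40 in HBSS/HEPES, 45 min → stimulation buffer, 2 min kinetic read → rate constant vs DMSO controls.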
# KCNH2 WT inh: KCNH2 (human, wildtype) channel inhibition | 0.37% of 340,000 active | AID 720551 | activity change, % at 1.84 µM | U2OS, BacMam KCNH2, thallium flux FluxOr; active compounds read low;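 active = maximum activity change below -70%; inconclusive = maximum activity change between -70% and -50%; inactive = maximum activity change above -50%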; note: % is set by controls: 0 for no effect and ±100 for the full control effect
#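 U2OS cells transduced with wild-type KCNH2 virus are loaded with FluxOr dye for 45 min, and thallium flux is measured in kinetic reads before and after stimulation buffer. Rate constants are normalized to DMSO controls.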
# TRHR enhancer: allosteric enhancers of human TRH receptor; AID 493056; enhancement, % at 2 µM; TRHR cells, fluo-8 calcium fluorescence, EC20 TRH enhancement; 0.66% of 360,000 active; P34981; in the data active = enhancement above about 30%; note: 0% is about no effect
#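 TRHR-expressing cells loaded with fluo-8 calcium dye were read kinetically (ex 480/em 530) during compound addition, then stimulated with an EC20 of TRH (10 nM final). Enhancement of the Gq-mediated intracellular calcium response was scored.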
# The depositor's hits bear a star; ? = inconclusive; . = not tested or not shown; ! = a repeat was not active.
SMILES,TRPML1 inh,TRPML1 agonist,TRHR agonist,KCNH2 3.1 block,KCNH2 WT inh,TRHR enhancer
Cc1cc(C)c(C#N)c(SCC(=O)NC(C)(C)C)n1,-7.0,-1.1,0.0,-84.1*,-13.3,1.5
Cc1cc(C)n(C(=O)CNC(=O)c2cccs2)n1,-9.4,0.1,0.2,5.7,5.3,37.2*
CC(=O)Nc1nonc1NC(=O)CSC1=NCCS1,-5.7,0.1,0.2,2.3,-5.8,31.4*
CCOC(=O)CC1COc2ccccc2N1C(=O)c1cccc([N+](=O)[O-])c1 (centres undefined),-11.0,1.3,-0.2,12.5,-14.3,31.1*
O=C(COc1ccc(F)cc1)Nc1ccccc1OCc1cc(=O)n2ccccc2n1,-9.3,0.9,0.6,.,.,4.5
O=C(COc1cc2oc(=O)c3c(c2cc1Cl)CCC3)NCc1ccncc1,2.1,-0.1,-0.2,-26.6,24.3,35.7*
CCOC(=O)N1CCN(/[N+]([O-])=N/Oc2ccc(C(F)(F)F)cc2[N+](=O)[O-])CC1,-24.5,1.3,.,.,.,.
O=C1Nc2ccccc2N(O)N1c1ccc(Cl)c(Cl)c1,-7.7,-0.2,-0.5,2.4,6.1,-2.6
COc1cccc(C(=O)NC2CC3CCCC(C2)N3Cc2ccc(C)cc2)c1 (centres undefined),.,.,0.0,-71.4*,6.7,2.1
O=C(COC(=O)c1cccc(OC(F)F)c1)Nc1ncccn1,20.9,0.5,.,-8.1,24.9,.
O=C(CN1CCN(CC(=O)Nc2ccc(OCc3ccccc3)cc2)CC1)Nc1ccc(F)cc1,-4.4,-0.6,.,-94.5*,-102.6*,.
COc1cccc(CN2CCN(CCc3ccccc3)C(CCO)C2)c1OC (centres undefined),7.1,0.8,-0.7,13.6,11.9,-2.8
COc1cccc(CN(CC(=O)NCC2CCCO2)C(=O)CNS(=O)(=O)c2ccccc2)c1 (centres undefined),14.1,-0.3,.,-11.0,5.0,.
CCC(C)C(NC(=O)c1ccccc1)C(=O)Nc1ccc(S(=O)(=O)Nc2cc(C)nc(C)n2)cc1 (centres undefined),49.6,2.4,0.7,38.3,-3.4,-1.5
N#Cc1nc(Nc2ccc(-c3ccccc3)cc2)nc(NC2CCCC2)n1,.,.,0.8,.,.,0.9
Cc1ccc(NC(=O)c2ncn(CC(=O)NCc3ccc4[nH]ccc4c3)n2)cc1C,18.2,0.4,.,-29.9,-1.5,.
CC(=O)c1cccc(OCC(=O)N(CCC2=CCCCC2)c2c(N)n(Cc3ccccc3)c(=O)[nH]c2=O)c1,11.3,0.6,.,-12.5,-6.1,.
COc1ccc(C)cc1NC(=O)CN1CCN(c2ccccc2F)CC1,13.6,2.4,0.1,0.5,-2.5,-0.2
COc1ccc(C(=O)NC2CCCCCC2)cc1S(=O)(=O)Nc1ccc(Br)cc1,31.1,0.9,0.6,-80.4*,-7.0,-2.0
COc1ccc(-c2nc(SCC(=O)NC3CCCCC3)n[nH]2)cc1,0.2,-0.6,-0.5,-2.8,-12.6,-11.5
COc1cc(CN2C[C@@H](CO)O[C@@H](n3cnc4c(N(C)C(C)C)ncnc43)C2)cc(OC)c1OC,.,-0.6,.,.,.,.
Cc1cccc(CC(=O)c2c[nH]c3ccccc23)c1,5.9,0.6,0.7,6.2,-8.1,30.7*
Cc1ccc(CNC(=O)CSc2nc3n[nH]c(C)c3c(=N)n2-c2ccccc2Cl)cc1,-8.3,2.9,-0.2,.,.,-2.4
O=C(NC1CCCCC1)N1CCC(n2c(=O)[nH]c3ccccc32)CC1,5.6,-0.2,-0.1,-0.1,-11.6,5.4
O=C(O)C1C2C=CC(C2)C1C(=O)NCCCN1CCCC1=O (centres undefined),-9.1,0.9,0.5,11.9,-128.0*,0.1
SMILES,TRPML1 inh,TRPML1 agonist,TRHR agonist,KCNH2 3.1 block,KCNH2 WT inh,TRHR enhancer
O=C(CSc1cn(CC(=O)N2CCCC2)c2ccccc12)Nc1ccccc1C(F)(F)F,3.8,1.0,1.0,.,.,1.7
COCCCN1C(=O)C(CC(=O)NCc2cccs2)CC(C(=O)N(C)C)=C1C (centres undefined),-6.6,0.4,.,1.9,-7.0,.
CC(NC(=O)CCNS(=O)(=O)c1cccc2nonc12)c1ccccc1 (centres undefined),3.6,-0.4,-0.9,5.1,-2.2,8.7
OC(COc1ccc(Cl)cc1)CN1C2=NCCCN2c2ccccc21 (centres undefined),30.5,1.1,0.6,-97.2*,-146.1*,-4.3
O=C(CCN1CCN(C/C=C/c2ccccc2)CC1)Nc1ccccc1F,-6.4,0.3,0.1,-101.7*,-49.1,-2.8
COc1cccc(N/C(N)=N/c2nc(C(F)(F)F)cc(=O)[nH]2)c1,20.4,-0.7,0.9,13.2,-8.3,31.0*
CC1C(=O)C(C)C(c2ccc([N+](=O)[O-])cc2)NC1c1ccc([N+](=O)[O-])cc1 (centres undefined),-10.3,-0.8,-0.4,?,3.0,-2.4
O=C1CC(c2ccc(F)cc2)c2c(c3ccccc3[nH]c2=O)O1 (centres undefined),-1.8,1.7,-0.2,.,.,-0.5
Cc1nc(N2CCN(c3ccccn3)CC2)c2c(C)c(C(=O)Nc3c(F)cc(F)cc3Br)sc2n1,-11.1,14.6,-0.1,-95.1*,-28.3,1.2
Cc1nn(-c2ccc(N3CCOCC3)nn2)c(C)c1CCC(=O)NCc1ccc(F)cc1,13.6,-0.5,0.1,2.8,-0.4,33.9*!
Cn1c2ccccc2c(=O)c2c(=O)n(C3CCCCC3)c(-c3ccco3)nc21,5.5,11.4,10.7,0.0,-41.6,-0.4
Fc1ccc(N2CCN(c3ccc4c(C(F)(F)F)cc(C(F)(F)F)nc4n3)CC2)cc1,-9.0,0.2,0.6,-18.6,1.1,-6.9
O=C(C[n+]1ccccc1)Nc1c(Cl)cc(Cl)cc1Cl,-1.3,-0.2,-0.7,12.1,40.4,38.7*
CC(C)C(=O)NNC(=O)c1csc(-c2cccs2)n1,5.9,-1.2,-0.6,14.5,-9.7,31.6*
Cn1c(-c2ccc(=O)[nH]c2)nc2ccccc21,-9.0,-0.2,-0.4,4.5,-7.8,3.2
Cc1ccc(Cl)cc1N1CCN(CC(O)COC(C)C)CC1 (centres undefined),.,.,0.0,-77.2*,28.4,3.7
CCOC(=O)C1(CCOc2ccccc2)CCN(C(=O)c2ccc(-n3cccn3)cc2)CC1,3.1,2.0,-4.0,-86.8*,?,3.8
CC(=O)NCCC(=O)Nc1cc(S(=O)(=O)N2CCOCC2)ccc1Oc1ccccc1,18.4,-0.3,0.7,-1.8,-73.5*,3.1
COc1ccccc1NC(=O)c1cc2ccc3cccnc3c2[nH]1,35.9,0.4,-0.2,.,.,23.4
CC(C)N(Cc1ccccc1)C(=O)COC(=O)c1cnc(Cl)c(Cl)c1,15.6,1.3,.,-0.1,6.1,.
CC(CNC(=O)Cn1c(-c2cccs2)cc2ccccc21)c1ccccc1 (centres undefined),23.6,0.9,1.9,.,.,-5.2
CCCCCCCCCCCCCCCC[n+]1ccc(C)c2ccccc21,.,0.1,.,.,.,.

# Source: PubChem
